In the library only some 2.3% were active in any assay of this set; here they are far more common.
Mcl1 Noxa PPI: Mcl-1/Noxa interaction inhibition; 220,000 compounds, 1.5% hits; inhibition, % at 21.7 µM; TR-FRET Mcl-1/Noxa peptide binding, 2 h; AID 1022; Q07820;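 active means compounds that cut the protein-peptide binding signal by more than 50% relative to plate controls in a single-dose test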;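 further: His-tagged Mcl-1 with rhodamine Noxa BH3 peptide and terbium anti-His antibody; 0% = Mcl-1 plus Noxa peptide wells and 100% = peptide-only wells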
Bim-Mcl-1: disrupts Bim peptide binding to human Mcl-1 | Q07820 | 190,000 compounds, 0.1% hits | Bead-based flow cytometry, Bim peptide-Mcl-1 binding | inhibition, % at 10 µM; in the data active means inhibition above about 40%;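 further: 0% = no compound tracer wells and 100% = peptide blocker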
GLD-1 RNA inh: GLD-1-TGE RNA interaction inhibition (C. elegans). Q17339. purified GLD-1 + fluorescein TGE RNA, fluorescence polarization. inhibition, % at 5.96 µM. 320,000 compounds, 0.44% hits. AID 2280;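 active means percent inhibition above a per-plate cutoff, the plate mean of test compounds plus 3 SD, cut at about 30% in these data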;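 further: 0% = DMSO wells with GLD-1 and probe and 100% = wells lacking GLD-1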
Target sequence (Q17339 whole entry, looked up): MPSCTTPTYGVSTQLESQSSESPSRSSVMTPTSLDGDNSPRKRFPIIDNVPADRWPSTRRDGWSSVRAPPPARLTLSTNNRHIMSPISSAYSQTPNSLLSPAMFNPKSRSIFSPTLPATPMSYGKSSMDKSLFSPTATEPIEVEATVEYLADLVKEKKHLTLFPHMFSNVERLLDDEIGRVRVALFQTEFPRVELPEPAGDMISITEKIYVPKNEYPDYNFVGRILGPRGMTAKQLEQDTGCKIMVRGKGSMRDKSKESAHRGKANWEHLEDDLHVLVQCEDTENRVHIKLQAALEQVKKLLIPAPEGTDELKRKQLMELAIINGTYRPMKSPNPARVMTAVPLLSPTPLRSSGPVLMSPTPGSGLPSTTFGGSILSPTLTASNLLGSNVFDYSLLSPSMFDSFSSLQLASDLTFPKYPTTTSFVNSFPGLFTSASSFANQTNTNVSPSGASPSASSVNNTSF
BCLXL inh: Bcl-xL (human) inhibition; Q07817; GST-Bcl-xL / FITC-Bim BH3 peptide fluorescence polarization; inhibition, % at 10.9 µM; 320,000 compounds, 0.7% hits; AID 2129;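 active means inhibition above the mean of all tested compounds plus 3 SD, cutoff set per campaign, cut at about 30% in these data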;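 further: 0% = DMSO wells and 100% = unlabeled Bim-BH3 peptide competitor; inhibitors lower millipolarization by displacing the labeled peptide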
MCL1-BIM inh: MCL1-BIM-BH3 interaction inhibition (human); Q07820; GST-MCL1 / FITC-Bim-BH3 fluorescence polarization; inhibition, % at 10.9 µM; 320,000 compounds, 0.68% hits;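 active means inhibition above the mean inhibition of all tested compounds plus 3 SD, set per campaign, cut at about 40% in these data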;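 further: 0% = DMSO wells and 100% = unlabeled Bim-BH3 peptide control; higher means more loss of mP so more displacement of Bim peptide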
Mcl1-Bid inh: Mcl-1/Bid interaction inhibition. 220,000 compounds, 0.97% hits. Q07820. TR-FRET Mcl-1/Bid-Dy647 peptide binding, 1536-well. inhibition, % at 21.7 µM;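 active means compounds that cut the binding signal by more than half at the single screening dose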;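 further: His-tagged Mcl-1 with europium anti-His antibody binding Bid BH3 peptide; 0% = Mcl-1 plus peptide wells and 100% = peptide-only wells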
An asterisk follows results filed as active; nt = not tested or not shown.

SMILES	Mcl1 Noxa PPI	Bim-Mcl-1	GLD-1 RNA inh	BCLXL inh	MCL1-BIM inh	Mcl1-Bid inh
CC(/C=N\Nc1nnc2c(n1)[nH]c1c(C)cccc12)=C\c1ccco1	87*	0	4	5	9	78*
O=C(N=Nc1c(O)[nH]c2ccc([N+](=O)[O-])cc12)c1cc(-c2ccccc2Cl)nc2ccccc12	77*	-4	-3	0	5	96*
COc1cccc(CNC(=O)c2cc3c(cc2Cl)N2CCCCCC2=NS3(=O)=O)c1	nt	nt	6	4	5	nt
O=C(Nc1ccc(Cl)cc1)N1CCCN(c2ccc(C(F)(F)F)cc2[N+](=O)[O-])CC1	5	nt	2	-2	2	5
CCC(=O)N1CCN(c2nc3ccc(Br)cc3s2)CC1	nt	nt	6	2	-1	nt
c1ccc(CC2CCN(C3=Nc4cccc5cccc3c45)CC2)cc1	26	-3	4	6	9	-9
O=C(C[n+]1cccc2ccccc21)c1ccc(Br)cc1	nt	nt	-5	2	-1	nt
Cc1c(Cl)cccc1Nc1nc(N)nc(CSc2nc3ccccc3s2)n1	10	0	5	5	8	15
CCN(CC)CCNC(=O)CCCCn1c(=S)[nH]c2c([nH]c3ccc(OC)cc32)c1=O	61*	0	5	14	5	-59
Nc1ccc2nc(Cc3ccccc3)[nH]c2c1	29	nt	76*	0	-3	-5
O=C(CSc1ccsc1[N+](=O)[O-])Nc1cc(F)ccc1F	104*	-4	nt	nt	nt	-11
COC(=O)c1cc(NC(=O)Cn2c(=O)cnc3ccccc32)cc(C(=O)OC)c1	27	1	-3	3	1	62*
CCC1(C)Cc2sc3c(=O)[nH]c(=S)[nH]c3c2CO1 (stereo not drawn)	54*	-5	-1	7	8	-24
O=C(CN1CCSCC1)N1CCc2[nH]c3ccc(Br)cc3c2C1	13	2	nt	nt	nt	-24
CC1(OC(=O)c2cccs2)C(=O)C=C2C=C(c3ccc(C#N)cc3)OC=C2C1=O (stereo not drawn)	nt	nt	6	4	3	nt
CC1CCC(C(C)C)C(OC(=O)CSc2nccc(=O)[nH]2)C1 (stereo not drawn)	-9	-2	-1	-4	8	-35
O=C(Nc1ccccc1)Nc1nc(-c2ccccc2)cs1	-6	nt	3	0	-2	-27
O=c1cc(-c2ccccc2Cl)oc2c(NS(=O)(=O)c3cc(Cl)cc(Cl)c3O)ccc(O)c12	110*	0	16	8	13	70*
CCC1CCCCN1C(=O)CSc1nnc(CNC(=O)c2c(F)cccc2Cl)o1 (stereo not drawn)	nt	nt	-6	2	1	nt
C#CCOCCOCCOCCNc1nc(N2CCN(C(=O)[C@H](CCCCN)n3cc(C(N)CC(C)C)nn3)CC2)nc(N2CCN(C(=O)[C@H](CCC(=O)O)n3cc(C(N)[C@H](C)CC)nn3)CC2)n1 (stereo partly drawn)	37	-2	3	7	3	82*
O=C(N/C(=C\c1ccco1)C(=O)N1CCOCC1)c1ccco1	-8	9	18	33*	26	-41
CCCCNC(=O)CN1C(=O)c2cccc(N)c2C1=O	2	0	nt	nt	nt	-14
O=C(O)/C(=C\c1ccco1)NC(=O)c1ccco1	nt	nt	7	3	5	nt
Cc1c(C(=O)N/N=C/c2ccc(-c3ccccc3[N+](=O)[O-])o2)sc(N)c1C#N	99*	-3	1	10	3	80*
O=C(CSc1nc(-c2ccccc2Cl)ns1)NCc1ccc2c(c1)OCO2	-2	2	-6	63*	9	-36
SMILES	Mcl1 Noxa PPI	Bim-Mcl-1	GLD-1 RNA inh	BCLXL inh	MCL1-BIM inh	Mcl1-Bid inh
CCOC(=O)C1CCN(C(=O)COC(=O)c2ccc(=O)n(Cc3ccccc3)n2)CC1	nt	nt	1	-5	-3	nt
CCOC(=O)c1c(NC(=O)c2cc(-c3ccc(O)cc3)on2)sc(C(C)=O)c1C	84*	-8	-7	1	-2	-16
C=CCOc1ccc(Br)cc1CNCCCN1CCOCC1	57*	-3	0	2	7	33
Cc1ccc(/C=C2\SC(=S)N(Cc3ccccc3)C2=O)o1	90*	6	-5	2	16	-29
O=C(CN1CCN(c2cccc(Cl)c2)CC1)NC1CCCc2ccccc21 (stereo not drawn)	nt	nt	6	-3	-5	nt
COc1ccc(/C=C/C(=O)C(C(N)=O)=C2SCCS2)cc1	20	17	-8	9	8	-9
CC(NC(=O)COC(=O)c1ccc[nH]c1=O)c1ccccc1 (stereo not drawn)	nt	nt	5	nt	nt	nt
O=C(NCCc1ccccc1F)C1CCCN(c2nc3ccccc3s2)C1 (stereo not drawn)	nt	nt	3	10	5	nt
N=C(N)c1ccc(Cl)cc1	16	0	3	3	5	-17

Screens as filed in PubChem BioAssay.
